# Assay outcomes: PubChem, several laboratories
# In the library only some 11% were active in any assay of this set; here they are far more common.
# Autophagy mod – alters autophagy in cells | MEF GFP-LC3 puncta imaging; test concentration mostly 10 µM | calls only at 10 µM (by protocol) | 0.98% of 190,000 active | AID 463193;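 active = percentage of spot-positive cells more than 3 SD above its plate mean, without a fluorescence outlier flag or 80% toxicity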
# WT yeast gro inh – growth inhibition of WT yeast, mitochondrial fusion screen. mitochondrial fusion phenotypic screen, WT strain. inhibition, % at 10 µM. 2.1% of 190,000 active. AID 1362; in the data active = inhibition above about 58%; tested in S. cerevisiae
# Insulin prom up – MIN6 insulin promoter up-regulation. MIN6 insulin promoter-GFP reporter, high-content imaging; active compounds read high. z-score at 5 µM. 0.3% of 190,000 active;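 active = z-score above 3 at 5 µM with at least 500 cells counted in the well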
# L major viab – reduces viability of Leishmania major promastigotes | inhibition, % at 10 µM | 9% of 200,000 active | resazurin fluorescence viability | AID 1063; in the data active = inhibition above about 50%;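 note: promastigotes grown with compound for 44 hours at 28 °C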
# Insulin prom inh – TRM-6 insulin promoter activity inhibition; TRM-6 cells (human fetal islet line), insulin promoter-eGFP reporter, imaging; reporter expression induced with tamoxifen; inhibition, % at 2 µM; 0.9% of 130,000 active; AID 1273;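 active = inhibition above the mean plus 3 SD, with well images judged a real hit on visual review, cut at about 60% in these data, passing the limit was not always enough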
# Numbers stand for hits; 0 = inactive; - = no result shown; + = active, no number.
SMILES,Autophagy mod,WT yeast gro inh,Insulin prom up,L major viab,Insulin prom inh
COc1cccc(CC(NC(C)=O)C(=O)NC2CCN(C(=O)C3CC3)CC2)c1OC (stereo unspecified),0,0,0,0,0
COc1ccccc1CC(=O)NNS(=O)(=O)c1ccc([N+](=O)[O-])cc1,0,0,0,0,-
COc1ccc(-n2cc(C(=O)Nc3cc([N+](=O)[O-])ccc3OC)c3ccccc3c2=O)cc1,0,0,0,77,0
C/C(=N\Nc1ccc(Cl)cc1)c1c(O)cc(C)oc1=O,0,0,0,0,0
N=c1c2c(-c3ccccc3)c(-c3ccccc3)oc2ncn1CCCN1CCOCC1,0,0,0,87,-
COCCN(C(=O)Cc1cccs1)C(C(=O)NC1CCCC1)c1cc(OC)c(OC)c(OC)c1 (stereo unspecified),0,0,0,0,0
CCOC(=O)N1C2C=C(C)[C@@H]2[C@@H]2CC(=O)N21 (stereo partly specified),0,0,0,0,0
CCc1ccc(C2c3[nH]c4ccccc4c3CCN2C(=O)c2cc(C)nn2C)cc1 (stereo unspecified),0,0,-,60,0
Fc1ccc(CN2CCN3CCCC3C2C2CCCCC2)cc1F (stereo unspecified),0,0,0,99,0
S=c1[nH]nc(COc2ccc(Cl)cc2)n1Cc1ccccc1,0,0,0,0,-
CCOC(=O)c1cc(-c2ccc(OC(F)F)cc2)nc2c1c(=O)[nH]c(=O)n2C,0,0,0,0,0
Cc1ccc(-c2csc3ncnc(SCc4ccc(C(=O)O)cc4)c23)cc1,0,59,0,0,-
O=S(=O)(Nc1nc2ccc(S(=O)(=O)N3CCCC3)cc2s1)c1ccc(F)cc1,0,0,0,0,0
CN=c1c([N+](=O)[O-])nn(-c2ccc3c(c2)OCCO3)n1O,0,0,0,0,0
CCOc1ccccc1CNC(=O)c1cc2oc3ccccc3c2n1CC,0,0,0,97,-
CCC(=O)Nc1nnc(SCC(=O)NCCc2ccc(OC)c(OC)c2)s1,0,0,0,0,-
C=C(C)C1Cc2c(C)nn(-c3ccccn3)c2C1 (stereo unspecified),0,66,0,0,0
CCc1ccc(C(=O)NCc2cnn(C)c2)s1,0,0,0,0,-
CCOC(=O)c1nc(NCc2ccccc2)c2ccccc2n1,0,0,0,52,-
O=C(COn1nnc2ccc(C(F)(F)F)cc21)Nc1c(Cl)cccc1Cl,0,0,0,0,0
Fc1ccccc1N1CCN(C(c2ccncc2)c2nnnn2C2CCCC2)CC1 (stereo unspecified),0,0,0,0,0
COCCn1c(=O)c2c(nc3n2CCN3c2ccc(C)cc2)n(C)c1=O,0,0,0,0,-
CC(C)CN1C(=O)/C(=C(/C#N)C(=O)NC2CCCCC2)c2ccccc21,0,0,0,97.2,0
CC(C)=N/N=C1/NC(=O)C(CC(=O)Nc2cc(Cl)ccc2C)S1 (stereo unspecified),0,0,0,0,0
Cc1cccc(NC(=S)N(CCc2nc3cc(C)c(C)cc3[nH]2)Cc2cccnc2)c1,0,0,0,0,0
SMILES,Autophagy mod,WT yeast gro inh,Insulin prom up,L major viab,Insulin prom inh
O=[N+]([O-])c1ccc(C2OCCO2)cc1CS(=O)(=O)c1ccccc1,0,0,0,0,0
O=C1C2=C(NC(=S)NC2c2ccc(Cl)cc2)NC(c2ccc(Cl)cc2)N1c1ccc(Cl)cc1 (stereo unspecified),0,0,0,100,0
Cc1ccc(CNS(=O)(=O)c2ccc3c(c2)CCN3C(=O)CCCC(=O)O)cc1,0,0,0,0,-
CCN(CC)c1ccc(NC(=O)c2cc(Cl)ccc2OC)cc1,0,0,0,99,0
CCCn1c(SCC(=O)N2CCCC(C)C2)nnc1-c1cccnc1 (stereo unspecified),0,0,0,0,0
O=C(c1nn2c(C(F)(F)F)cc(-c3cccs3)nc2c1Br)N1CCCc2ccccc21,0,0,0,69,0
CCN(CC)C(=O)CCNS(=O)(=O)c1ccc(C)cc1,0,0,0,0,0
COc1ccccc1NS(=O)(=O)c1cc(NC(=O)Nc2ccc(Cl)cc2Cl)ccc1N1CCCCC1,0,0,0,99,0
CCC(C)C(=O)Nc1nc(C)c(-c2csc(Nc3ccccc3OC)n2)s1 (stereo unspecified),0,0,0,98.8,0
Cc1nc(NC(=O)CC(C)C)sc1-c1csc(Nc2ccc(Cl)cc2Cl)n1,0,0,0,0,0
Cc1cc(C)c2[nH]c(=O)c(CN(Cc3cccs3)C(=S)NCc3ccco3)cc2c1,0,0,0,99.0,0
CC1CCCN(C2=NC(=O)/C(=C/c3cn(-c4ccccc4)nc3-c3cccc(S(=O)(=O)N(C)C)c3)S2)C1 (stereo unspecified),0,0,0,69.1,-
O=C(/C=C/c1ccc(Cl)cc1)Nc1ccc(CN2CCOCC2)cc1,0,0,0,82,-
CCOC(=O)C1(CCOc2ccccc2)CCN(Cc2cccs2)CC1,0,0,0,0,-
COc1ccc(-c2nc(NC(=O)c3n[nH]c(=O)c4ccccc34)sc2C)cc1,0,0,0,63,0
COC(=O)/C(=C1/Oc2cc(C)oc(=O)c2S1)C(F)(F)F,+,0,0,0,-
COc1ccc(CC(=O)Nc2ccc3c(c2)CCC3)cc1OC,0,0,-,0,0
C/C(=N\Nc1nc2ccccc2s1)c1cccs1,0,0,0,0,0
O=C(NCc1ccccn1)c1ccc(CNS(=O)(=O)c2cccc(Cl)c2)cc1,0,0,0,0,-
Cc1nc2cc(NC(=O)Nc3ccccc3Cl)ccc2n1C,0,0,0,0,0
COc1ccccc1NS(=O)(=O)c1ccc(C)c(NC(=O)NC2CCCCC2)c1,0,0,-,100,0
Cc1ccc(C2Oc3ccccc3C3=C2C(c2cccs2)n2ncnc2N3)cc1 (stereo unspecified),0,0,0,51,0
OC(CN1CCN(Cc2ccccc2)CC1)c1ccc(F)cc1 (stereo unspecified),0,0,0,95.9,0
COc1ccc(C2N(Cc3ccccc3)CCN2Cc2ccccc2)cc1[N+](=O)[O-],+,0,0,0,0
CCOC(=O)c1ccc(-c2ccc(CO)o2)cc1,0,0,0,0,-
SMILES,Autophagy mod,WT yeast gro inh,Insulin prom up,L major viab,Insulin prom inh
COc1ccc(CC2(CO)CCN(Cc3cnn(-c4ccc(F)cc4)c3)CC2)cc1,0,0,-,84,-
N=c1c2c(-c3ccccc3)c(-c3ccccc3)oc2ncn1CCN1CCOCC1,0,0,0,0,-
O=[N+]([O-])c1ccc(C2CCCC/C2=N/OCc2ccc(F)cc2)c([N+](=O)[O-])c1 (stereo unspecified),0,0,-,54,0
COc1ccc(CN2CCC(N(CCc3ccccc3)Cc3ccccc3)CC2)c(OC)c1,0,0,-,94,-
Fc1ccc(NC(=S)N2CCOCC2)cc1Cl,0,0,0,0,-
O=C(Nc1cccc(-c2nc3ccccc3[nH]2)c1)c1cccc(NC(=O)c2ccco2)c1,0,0,0,82,-
COC(=O)c1ccc(C(=O)OC)c(NC(=S)N2CCN(c3cccc(Cl)c3)CC2)c1,0,0,0,74,0
CC(=O)NCCCc1c[nH]c2ccc(Cl)cc12,0,0,0,0,-
Cc1cc(C)n(-c2cc(N3CCN(S(=O)(=O)c4ccc(Br)cc4)CC3)ccc2[N+](=O)[O-])n1,0,0,0,0,0
CC1CC(C)CN(c2ncnc3c2cnn3Cc2ccc(Cl)cc2)C1 (stereo unspecified),0,76,0,0,0
O=C(NC1CCCC1)C(c1ccc(F)cc1)N(Cc1ccccc1Cl)C(=O)CCl (stereo unspecified),0,0,0,98,0
COc1ccc(Nc2nc(C(=O)N3CCc4ccccc4C3)cs2)cc1,0,75,0,0,0
